This is part of a sample that, as a whole, favours compounds with a hit. Of some 83,000 tested, about 20% had one in any assay.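 In brief: 96-well plates, 48 h treatment, single concentration, percent growth endpoint.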 The source made the active and inactive calls. How the source made its calls: active means growth percent below 10; inactive means the rest.
Legend:
Assay in all cases: NCI-60 one-dose screen, 48 h (100 = growth as untreated, 0 = no growth, -100 = all killed)
Settings in all cases: 10 µM unless noted
[1] = test system: SK-MEL-2 melanoma
[2] = test system: EKVX NSCLC
[3] = test system: SN12C renal
[4] = test system: UO-31 renal
[5] = test system: TK-10 renal
[6] = test system: ACHN renal
[7] = test system: A498 renal
[8] = test system: CCRF-CEM leukemia
[9] = test system: MOLT-4 leukemia

Measured: growth

O=C(O)c1cn(C2CC2)c2cc(N3CCN(C(=O)CSc4nc(NS(=O)(=O)c5ccccc5)cc(=O)[nH]4)CC3)c(F)cc2c1=O
inactive: [1] 79.7% | [2] 105% | [3] 98.6% | [4] 82% | [5] 118% | [6] 102% | [7] 113% | [8] 81%

O=C(Cn1c2ccccc2c2ccncc21)N/N=C/c1cc(O)c(O)c(O)c1
inactive: [1] 98.9% | [2] 109% | [3] 104% | [4] 98.6% | [5] 107% | [6] 108% | [7] 97.5% | [8] 112% | [9] 88.4%

Nc1nc2ccc(CNc3ccc(C(=O)NC(CC(=O)O)C(=O)O)cc3)cc2c(=O)[nH]1 (configuration not stated)
inactive: [1] 51.9% | [2] 63.6% | [3] 41.3% | [4] 16.9% | [5] 82% | [6] 33.1% | [7] 93.1% | [8] 23.2% | [9] 30.4%

CC(C)(C)NC(C1=CC(C)(C)c2ccccc2C1=O)c1ccccc1 (configuration not stated)
active: [1] -65.1% | [2] -1.1% | [3] -14.3% | [4] -97.4% | [5] -6.87% | [6] -10.5% | [8] -5.2%
inactive: [7] 45.1%

COC(=O)CCCNS(=O)(=O)c1cc(C(=O)Nc2ccc(NC(=O)c3cc(S(=O)(=O)NCCCC(=O)OC)c(O)c(O)c3O)cc2)c(O)c(O)c1O
inactive: [1] 98.6% | [2] 84.3% | [3] 85.3% | [4] 82.9% | [5] 94.9% | [6] 109% | [7] 104% | [8] 58.6%

Cc1cn(-c2nc3c(c(NCc4ccccc4)n2)COCC3)c2cccc(C(N)=O)c12
inactive: [1] 38.1% [0.5 µM] | [2] 85.9% [0.5 µM] | [3] 30.8% [0.5 µM] | [4] 55% [0.5 µM] | [5] 83.2% [0.5 µM] | [6] 39.5% [0.5 µM] | [7] 85.1% [0.5 µM] | [8] 49.1% [0.5 µM] | [9] 60.6% [0.5 µM]

CCC(C)Nc1ccc(N)cc1 (configuration not stated)
active: [1] 7.8% | [2] 8.66% | [4] -2.85% | [9] -13.7%
inactive: [3] 10.5% | [5] 45.4% | [6] 46% | [7] 91.9% | [8] 12.8%

Cc1nssc1=S
inactive: [1] 88.6% | [2] 96.5% | [3] 118% | [4] 87.9% | [5] 96.4% | [6] 109% | [7] 147% | [8] 92.2% | [9] 99.8%

NC(CSC(c1ccccc1)(c1ccccc1)c1ccc(F)cc1)C(=O)O (configuration not stated)
active: [1] -30.6% | [2] 7.52% | [9] 9.44%
inactive: [3] 39% | [4] 25.3% | [5] 64.8% | [6] 56.8% | [7] 58.2% | [8] 11.1%

O=c1c(-c2ccc3c(c2)OCO3)coc2c(CO)c(O)ccc12
inactive: [9] 90.3%
active: [1] -66.3% | [2] 3.55% | [3] -3.58% | [4] -81.9% | [5] -15.2% | [6] -30.5% | [7] -26.7% | [8] 1.63%

COc1cc(NC(=O)c2cc(OC)c3ccn(C)c3c2)cc2c1C[C@]1(C)CC[C@@H](O)C(C)(C)[C@H]1O2
inactive: [1] 31.1% | [2] 65.2% | [3] 86.6% | [5] 90% | [6] 36.6% | [8] 19.6%
active: [4] 2.9% | [7] 1.9% | [9] 6.92%

CC(C)CCC[C@@H](C)[C@H]1CC[C@H]2[C@@H]3CC=C4N(c5ccccc5)C(=O)CC[C@]4(C)[C@H]3CC[C@]12C
inactive: [1] 101% | [2] 96.7% | [3] 86.2% | [4] 91.7% | [5] 97.4% | [6] 105% | [7] 118% | [8] 92.2% | [9] 79.9%

CN1CCN(CC(O)COc2c(Br)c(Br)c(Br)c3c2OC(C)(C)C3)CC1 (configuration not stated)
active: [4] -14.8%
inactive: [1] 38.5% | [2] 87.7% | [3] 92.5% | [5] 74.1% | [6] 77.9% | [7] 58.1% | [8] 15.6% | [9] 18.3%

O=C(c1ccccc1)[C@H]1[C@@H]2CCCN2[C@]2(C(=O)Nc3ccc(F)cc32)[C@]12C(=O)Nc1ccccc12
inactive: [1] 83.1% | [2] 70.8% | [3] 92% | [4] 85.4% | [5] 113% | [6] 88.6% | [7] 89.7% | [8] 76.8% | [9] 59.5%

O=C(COc1ccc(Cl)cc1Cl)N1N=C(c2ccc(Cl)cc2Cl)CC1(O)c1cc(F)c(Cl)cc1Cl (configuration not stated)
inactive: [1] 95.3% | [2] 87.7% | [3] 155% | [4] 76.3% | [5] 139% | [6] 234% | [7] 142% | [8] 125%
active: [9] -47.9%

Cc1cn([C@]2(CF)O[C@H](CO)C2C)c(=O)[nH]c1=O (some centres not stated)
inactive: [1] 98.3% | [2] 106% | [3] 125% | [4] 109% | [5] 109% | [6] 112% | [7] 115% | [8] 114% | [9] 94%

NC(N)=N/N=C/c1ccc([N+](=O)[O-])cc1
inactive: [1] 115% | [2] 102% | [3] 96.7% | [4] 82.6% | [5] 112% | [6] 106% | [7] 79.7% | [8] 112% | [9] 97.5%

COc1ccccc1N1CCN(CC(O)COc2c(Br)c(Br)c(Br)c3c2OC(C)(C)C3)CC1 (configuration not stated)
inactive: [1] 60.5% | [2] 117% | [3] 65.8% | [4] 13.2% | [5] 40.5% | [6] 56.1% | [7] 55.9%
active: [8] -54.6% | [9] -36.7%

Cc1cc2nc(-c3c(N)ncc(C#N)c3-c3ccc(Cl)cc3)[nH]c2cc1C
inactive: [1] 59.9% | [2] 63.7% | [3] 76.5% | [4] 77.8% | [5] 41.5% | [6] 67.7% | [7] 44.1% | [8] 54.5% | [9] 73.3%

Nc1nc(Nc2ccc(OCc3cccc(F)c3)cc2)c2c(n1)[nH]c1ccc(O)cc12
active: [1] -63% | [3] -69.3% | [4] -93.5% | [5] -9.4% | [6] -26.8% | [8] -9.7% | [9] -28%
inactive: [2] 10.5% | [7] 75.9%

Cn1c2ccccc2c2ssc(=S)c21
inactive: [1] 92.8% | [2] 39.5% | [3] 116% | [4] 84% | [5] 111% | [6] 114% | [7] 86.1% | [8] 116% | [9] 75.5%

S=c1ssnc1-c1ccccn1
inactive: [1] 31.6% | [2] 65.2% | [3] 38% | [5] 40.1% | [6] 15.4% | [7] 13%
active: [4] -40.8% | [8] -6.05% | [9] 0.997%

O=C(Cn1c2ccccc2c2ccncc21)N/N=C\c1ccc2ccccc2c1
active: [4] -28.3% | [6] 4.98%
inactive: [1] 63.8% | [2] 55.8% | [3] 19.9% | [5] 55.1% | [7] 85.1% | [8] 50.4% | [9] 41.7%

COc1ccc2c(c1)nnn1c3ncccc3c(N=O)c21
inactive: [2] 15% | [7] 31.9%
active: [1] -65.9% | [3] -80.4% | [4] -99.3% | [5] -15.1% | [6] -30.8% | [8] -22.8% | [9] -55.6%

CCNC(=O)Oc1ccc(/C(=C(/CC)Cc2ccccc2)c2ccc(OCCN3CCOCC3)cc2)cc1
inactive: [1] 66.2% | [2] 38.6% | [3] 67.7% | [4] 23% | [5] 76.2% | [6] 59.8% | [7] 76.9% | [8] 61.7% | [9] 10.1%

O=C(Nc1ccc(F)cc1)Nc1ccc(Cl)c([N+](=O)[O-])c1
inactive: [2] 15.8% | [3] 15.8% | [5] 16.6% | [7] 25.7% | [8] 18.6%
active: [1] 2.67% | [4] 8.43% | [6] 4.79% | [9] 5.48%

CC1(C)N=C(N)N=C(N)N1c1ccc(OCC(=O)Nc2ccccc2)c(Cl)c1
inactive: [1] 47.5% | [2] 48.9% | [3] 30.5% | [4] 104% | [5] 57.6% | [6] 103% | [7] 94.8% | [8] 28.8% | [9] 32%

COc1ccc(-c2cc3ccc(N(C)C)cc3nc2N)c(F)c1
inactive: [1] 47.9% | [2] 32.2% | [3] 54% | [4] 39.3% | [5] 49.1% | [6] 56.8% | [7] 47.1% | [8] 39.7% | [9] 26.3%

Clc1ccc2c(c1)nnn1c3ncccc3c(Br)c21
inactive: [1] 93% | [2] 29.2% | [3] 91.9% | [4] 58.9% | [5] 78.8% | [6] 78.4% | [7] 70.5% | [8] 86.4% | [9] 115%

ClC1c2ccccc2CCc2ccccc21
inactive: [1] 87.8% | [2] 94% | [3] 103% | [4] 60% | [5] 101% | [6] 95.8% | [7] 102% | [8] 98.7% | [9] 107%

Source: PubChem BioAssay (NCI)
